Measurements published in the supplement of paper PMC10849652.
The full data set covers some 7,900 targets. This sample favours those with a hit. About 0.6% of all pairs of compound and target were hits. Unmarked numbers belong to inactive results.

Tests used:
Assay in all cases: log2 fold change, soluble protein after heating vs DMSO (PISA); higher = thermal stabilisation; K562 cells, 10 uM, 30 min; active = over 0.2 and 3.5 SD of the protein, either way, in both replicates (recomputed)
saracatinib = compound: CN1CCN(CCOc2cc(OC3CCOCC3)c3c(Nc4c(Cl)ccc5c4OCO5)ncnc3c2)CC1 [saracatinib]
In short: (§1)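 Values are thermal stability changes relative to control samples and are taken from duplicates. They are stated as log2 fold changes. Before quantification by TMTpro 16plex LC-MS/MS with equalised channel sums, K562 cells at 2×10^6 cells/mL were treated with 10 μM compound for 30 min, heated in aliquots for 3 min across 48°C-58°C, pooled, extracted in PBS with 0.5% NP-40 at 4°C, and centrifuged at 21,000xg for 90 min to give the soluble supernatant.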

sotrastaurin = compound: CN1CCN(c2nc(C3=C(c4c[nH]c5ccccc45)C(=O)NC3=O)c3ccccc3n2)CC1 [sotrastaurin]
In short: as §1

alvocidib = compound: CN1CC[C@H](c2c(O)cc(O)c3c(=O)cc(-c4ccccc4Cl)oc23)[C@H](O)C1 [alvocidib]
In short: as §1

Tubastatin A = compound: CN1CCc2c(c3ccccc3n2Cc2ccc(C(=O)NO)cc2)C1 [Tubastatin A]
In short: as §1

[1] = compound: CNC(=O)C1=CC=CC=C1NC2=NC(=NC=C2Cl)NC3=C(C=C(C=C3)N4CCOCC4)OC
In short: as §1

defactinib = compound: CNC(=O)c1ccc(Nc2ncc(C(F)(F)F)c(NCc3nccnc3N(C)S(C)(=O)=O)n2)cc1 [defactinib]
In short: as §1

rucaparib = compound: CNCc1ccc(-c2[nH]c3cc(F)cc4c3c2CCNC4=O)cc1 [rucaparib]
In short: as §1

[2] = compound: CNc1nc(-c2ccc3c(N)n[nH]c3c2)cc(N2C[C@@H](C(=O)NC3CCCCC3)CC[C@H]2C)n1
In short: as §1

encorafenib = compound: COC(=O)N[C@@H](C)CNc1nccc(-c2cn(C(C)C)nc2-c2cc(Cl)cc(NS(C)(=O)=O)c2F)n1 [encorafenib]
In short: as §1

[3] = compound: COC(=O)[C@H](CCSC)NC(=O)C1=C(C=C(C=C1)NC[C@H](CS)N)C2=CC=CC=C2
In short: as §1

[4] = compound: COC1=CC=C(C=C1)CN2C=CC3=C2C=C(C=C3)C(=O)NO
In short: as §1

filanesib = compound: CON(C)C(=O)N1N=C(c2cc(F)ccc2F)S[C@@]1(CCCN)c1ccccc1 [filanesib]
In short: as §1

zotarolimus = compound: CO[C@H]1C[C@@H]2CC[C@@H](C)[C@@](O)(O2)C(=O)C(=O)N2CCCC[C@H]2C(=O)O[C@H]([C@H](C)C[C@@H]2CC[C@H](n3cnnn3)[C@H](OC)C2)CC(=O)[C@H](C)/C=C(\C)[C@@H](O)[C@@H](OC)C(=O)[C@H](C)C[C@H](C)/C=C/C=C/C=C/1C [zotarolimus]
In short: as §1

idasanutlin = compound: COc1cc(C(=O)O)ccc1NC(=O)[C@@H]1N[C@@H](CC(C)(C)C)[C@](C#N)(c2ccc(Cl)cc2F)[C@H]1c1cccc(Cl)c1F [idasanutlin]
In short: as §1

alisertib = compound: COc1cc(Nc2ncc3c(n2)-c2ccc(Cl)cc2C(c2c(F)cccc2OC)=NC3)ccc1C(=O)O [alisertib]
In short: as §1

[5] = compound: COc1cc2nc(-c3cc(F)ccc3O)nc(N[C@@H]3CNC[C@H]3C(C)(C)O)c2cc1OC
In short: as §1

[6] = compound: COc1cccc2cc(-c3nc([C@H]4CC[C@H](C(=O)O)CC4)n4ncnc(N)c34)[nH]c12
In short: as §1

lapatinib = compound: CS(=O)(=O)CCNCc1ccc(-c2ccc3ncnc(Nc4ccc(OCc5cccc(F)c5)c(Cl)c4)c3c2)o1 [lapatinib]
In short: as §1

pictilisib = compound: CS(=O)(=O)N1CCN(Cc2cc3nc(-c4cccc5[nH]ncc45)nc(N4CCOCC4)c3s2)CC1 [pictilisib]
In short: as §1

gefitinib = compound: COc1cc2ncnc(Nc3ccc(F)c(Cl)c3)c2cc1OCCCN1CCOCC1 [gefitinib]
In short: as §1

UniProt Q86UD1, sequence (Q86UD1 whole entry, looked up): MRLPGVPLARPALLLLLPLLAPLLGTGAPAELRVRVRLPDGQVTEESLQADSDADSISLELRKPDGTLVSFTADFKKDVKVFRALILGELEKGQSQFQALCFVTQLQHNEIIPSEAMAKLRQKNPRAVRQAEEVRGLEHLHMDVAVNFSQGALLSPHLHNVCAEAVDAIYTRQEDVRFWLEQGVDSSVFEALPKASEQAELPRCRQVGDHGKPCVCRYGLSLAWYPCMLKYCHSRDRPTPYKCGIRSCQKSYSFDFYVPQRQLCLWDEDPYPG
UniProt B2RBV5, sequence (B2RBV5 whole entry, looked up): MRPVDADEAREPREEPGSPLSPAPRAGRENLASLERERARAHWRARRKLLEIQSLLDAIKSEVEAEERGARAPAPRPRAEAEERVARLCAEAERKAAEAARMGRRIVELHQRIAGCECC
UniProt Q8WZ82, sequence (Q8WZ82 whole entry, looked up): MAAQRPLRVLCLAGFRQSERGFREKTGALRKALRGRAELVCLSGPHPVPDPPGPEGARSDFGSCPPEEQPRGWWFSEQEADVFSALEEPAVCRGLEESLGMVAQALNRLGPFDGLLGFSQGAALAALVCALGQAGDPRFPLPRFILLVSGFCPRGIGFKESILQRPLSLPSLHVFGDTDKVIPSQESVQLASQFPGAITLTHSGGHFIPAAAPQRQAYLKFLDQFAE
UniProt Q92692, sequence (Q92692 whole entry, looked up): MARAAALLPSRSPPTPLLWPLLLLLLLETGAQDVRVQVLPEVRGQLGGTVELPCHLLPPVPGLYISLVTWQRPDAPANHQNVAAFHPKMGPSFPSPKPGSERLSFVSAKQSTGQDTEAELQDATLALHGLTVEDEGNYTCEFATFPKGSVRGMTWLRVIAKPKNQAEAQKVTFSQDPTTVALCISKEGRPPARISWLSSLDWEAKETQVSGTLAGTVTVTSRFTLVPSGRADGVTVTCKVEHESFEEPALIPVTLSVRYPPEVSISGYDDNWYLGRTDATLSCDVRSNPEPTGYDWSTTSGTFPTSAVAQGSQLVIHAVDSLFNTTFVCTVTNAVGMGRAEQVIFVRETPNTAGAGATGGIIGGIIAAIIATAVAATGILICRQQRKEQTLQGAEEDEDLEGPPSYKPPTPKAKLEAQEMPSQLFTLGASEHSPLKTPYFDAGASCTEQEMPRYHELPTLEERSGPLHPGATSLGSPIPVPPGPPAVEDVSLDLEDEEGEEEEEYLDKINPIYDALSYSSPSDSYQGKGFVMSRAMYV
UniProt Q70IA6, sequence (Q70IA6 whole entry, looked up): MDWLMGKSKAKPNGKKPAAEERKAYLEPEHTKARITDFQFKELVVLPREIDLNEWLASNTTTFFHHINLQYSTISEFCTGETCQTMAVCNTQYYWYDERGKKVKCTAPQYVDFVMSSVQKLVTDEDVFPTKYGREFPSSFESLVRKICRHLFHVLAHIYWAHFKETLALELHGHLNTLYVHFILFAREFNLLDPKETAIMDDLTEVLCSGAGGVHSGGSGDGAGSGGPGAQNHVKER
UniProt Q9H1P3, sequence (Q9H1P3 whole entry, looked up): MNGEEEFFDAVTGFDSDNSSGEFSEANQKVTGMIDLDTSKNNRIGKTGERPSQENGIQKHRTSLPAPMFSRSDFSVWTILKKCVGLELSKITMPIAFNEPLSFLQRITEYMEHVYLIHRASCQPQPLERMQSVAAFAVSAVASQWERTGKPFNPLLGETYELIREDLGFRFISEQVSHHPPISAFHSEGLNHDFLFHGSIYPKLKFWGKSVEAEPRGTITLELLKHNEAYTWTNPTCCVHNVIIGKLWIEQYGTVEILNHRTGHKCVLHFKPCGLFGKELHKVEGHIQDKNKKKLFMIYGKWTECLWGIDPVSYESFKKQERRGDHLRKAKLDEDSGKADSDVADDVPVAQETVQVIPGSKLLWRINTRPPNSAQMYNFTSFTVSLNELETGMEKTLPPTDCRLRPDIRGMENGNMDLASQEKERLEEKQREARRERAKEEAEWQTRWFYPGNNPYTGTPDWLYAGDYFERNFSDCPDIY
UniProt P15531, sequence (P15531 whole entry, looked up): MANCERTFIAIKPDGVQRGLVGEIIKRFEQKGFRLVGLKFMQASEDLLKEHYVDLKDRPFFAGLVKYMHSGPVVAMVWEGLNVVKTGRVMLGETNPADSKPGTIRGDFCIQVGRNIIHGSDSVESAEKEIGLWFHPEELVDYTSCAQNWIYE
UniProt Q9H4L5, sequence (Q9H4L5 whole entry, looked up): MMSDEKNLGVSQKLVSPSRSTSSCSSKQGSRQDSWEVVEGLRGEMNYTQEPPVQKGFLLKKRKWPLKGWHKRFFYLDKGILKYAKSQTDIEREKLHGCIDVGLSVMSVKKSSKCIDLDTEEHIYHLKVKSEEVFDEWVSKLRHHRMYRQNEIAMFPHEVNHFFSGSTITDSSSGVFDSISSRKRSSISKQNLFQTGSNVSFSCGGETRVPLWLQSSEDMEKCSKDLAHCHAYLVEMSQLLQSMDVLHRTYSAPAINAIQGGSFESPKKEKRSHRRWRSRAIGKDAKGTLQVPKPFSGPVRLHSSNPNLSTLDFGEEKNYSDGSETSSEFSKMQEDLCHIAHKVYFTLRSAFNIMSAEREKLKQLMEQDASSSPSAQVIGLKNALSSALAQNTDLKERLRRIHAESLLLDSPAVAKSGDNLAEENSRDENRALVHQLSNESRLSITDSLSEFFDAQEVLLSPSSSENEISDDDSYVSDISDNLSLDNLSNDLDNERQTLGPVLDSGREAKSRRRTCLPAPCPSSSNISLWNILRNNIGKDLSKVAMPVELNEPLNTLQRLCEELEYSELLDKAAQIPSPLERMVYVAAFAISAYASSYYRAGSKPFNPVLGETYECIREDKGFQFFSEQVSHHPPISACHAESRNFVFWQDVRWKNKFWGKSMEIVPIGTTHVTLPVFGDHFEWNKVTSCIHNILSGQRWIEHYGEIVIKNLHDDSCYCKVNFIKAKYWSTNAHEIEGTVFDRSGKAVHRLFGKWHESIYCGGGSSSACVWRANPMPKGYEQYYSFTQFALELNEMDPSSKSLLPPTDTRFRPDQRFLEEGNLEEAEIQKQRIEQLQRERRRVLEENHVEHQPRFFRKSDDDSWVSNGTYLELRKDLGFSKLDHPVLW
UniProt Q92621, sequence (Q92621 whole entry, looked up): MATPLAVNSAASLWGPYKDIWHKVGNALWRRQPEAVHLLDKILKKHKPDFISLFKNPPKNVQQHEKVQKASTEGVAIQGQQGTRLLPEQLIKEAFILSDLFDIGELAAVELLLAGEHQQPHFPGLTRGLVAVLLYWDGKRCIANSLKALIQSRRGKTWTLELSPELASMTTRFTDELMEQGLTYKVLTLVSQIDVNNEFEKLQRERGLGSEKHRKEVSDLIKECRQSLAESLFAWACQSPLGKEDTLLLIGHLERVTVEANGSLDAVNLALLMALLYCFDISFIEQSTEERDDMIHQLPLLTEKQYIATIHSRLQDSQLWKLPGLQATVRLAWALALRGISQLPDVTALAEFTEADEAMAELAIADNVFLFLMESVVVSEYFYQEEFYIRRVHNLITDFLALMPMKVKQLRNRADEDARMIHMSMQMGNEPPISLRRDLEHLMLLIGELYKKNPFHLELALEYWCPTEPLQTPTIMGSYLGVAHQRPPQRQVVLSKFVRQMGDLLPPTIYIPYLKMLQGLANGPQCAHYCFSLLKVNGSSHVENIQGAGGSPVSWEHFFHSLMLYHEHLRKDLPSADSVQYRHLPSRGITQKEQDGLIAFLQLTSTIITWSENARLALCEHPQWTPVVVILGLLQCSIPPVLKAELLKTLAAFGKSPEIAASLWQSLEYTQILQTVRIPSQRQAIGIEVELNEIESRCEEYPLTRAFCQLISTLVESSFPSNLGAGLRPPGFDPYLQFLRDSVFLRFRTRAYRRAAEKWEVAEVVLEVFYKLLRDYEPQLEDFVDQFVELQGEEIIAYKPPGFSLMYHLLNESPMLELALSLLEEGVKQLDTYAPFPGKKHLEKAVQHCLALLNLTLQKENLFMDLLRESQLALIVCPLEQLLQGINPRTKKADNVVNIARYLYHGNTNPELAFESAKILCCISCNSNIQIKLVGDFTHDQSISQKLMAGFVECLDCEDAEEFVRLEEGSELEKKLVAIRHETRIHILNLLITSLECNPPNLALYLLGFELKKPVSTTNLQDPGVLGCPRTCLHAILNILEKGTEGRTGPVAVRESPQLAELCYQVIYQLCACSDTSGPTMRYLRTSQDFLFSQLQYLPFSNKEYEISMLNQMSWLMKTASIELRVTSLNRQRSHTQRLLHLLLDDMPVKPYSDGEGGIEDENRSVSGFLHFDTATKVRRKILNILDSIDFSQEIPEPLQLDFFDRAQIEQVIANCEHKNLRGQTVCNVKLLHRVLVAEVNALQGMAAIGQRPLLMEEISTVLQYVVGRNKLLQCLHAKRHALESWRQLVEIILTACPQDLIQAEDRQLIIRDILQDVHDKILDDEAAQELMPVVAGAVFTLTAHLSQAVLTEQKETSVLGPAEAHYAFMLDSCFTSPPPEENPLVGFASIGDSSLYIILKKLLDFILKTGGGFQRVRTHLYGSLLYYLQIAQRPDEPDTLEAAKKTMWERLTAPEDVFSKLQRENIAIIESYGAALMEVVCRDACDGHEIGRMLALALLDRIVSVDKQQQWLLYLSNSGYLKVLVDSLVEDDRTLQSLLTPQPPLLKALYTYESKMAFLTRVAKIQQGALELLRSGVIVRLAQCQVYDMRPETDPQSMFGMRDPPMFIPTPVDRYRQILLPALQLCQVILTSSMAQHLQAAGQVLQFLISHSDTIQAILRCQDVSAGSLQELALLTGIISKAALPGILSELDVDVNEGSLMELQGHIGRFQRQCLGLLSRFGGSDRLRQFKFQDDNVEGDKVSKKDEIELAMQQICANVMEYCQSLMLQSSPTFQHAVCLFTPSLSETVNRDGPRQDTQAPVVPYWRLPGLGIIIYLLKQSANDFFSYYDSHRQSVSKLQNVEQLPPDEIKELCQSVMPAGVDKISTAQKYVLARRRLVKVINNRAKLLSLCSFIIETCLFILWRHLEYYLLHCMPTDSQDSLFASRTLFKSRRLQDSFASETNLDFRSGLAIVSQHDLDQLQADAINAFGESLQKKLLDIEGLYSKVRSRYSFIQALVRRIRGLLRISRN

Target | log2 fold change (saracatinib) | log2 fold change (sotrastaurin) | log2 fold change (alvocidib) | log2 fold change (Tubastatin A) | log2 fold change [1] | log2 fold change (defactinib) | log2 fold change (rucaparib) | log2 fold change [2] | log2 fold change (encorafenib) | log2 fold change [3] | log2 fold change [4] | log2 fold change (filanesib) | log2 fold change (zotarolimus) | log2 fold change (idasanutlin) | log2 fold change (alisertib) | log2 fold change [5] | log2 fold change [6] | log2 fold change (lapatinib) | log2 fold change (pictilisib) | log2 fold change (gefitinib)
MRPS26 (UniProt Q9BYN8) | -0.094 | -0.013 | 0.025 | 0.156 | 0.003 | -0.01 | 0.093 | 0.122 | 0.089 | 0.003 | -0.039 | 0.09 | 0.04 | -0.145 | -0.078 | 0.041 | 0.072 | 0.074 | -0.155 | –
MLX (UniProt Q9UH92) | -0.171 | -0.084 | -0.037 | 0.075 | -0.149 | – | -0.169 | 0.004 | 0.149 | – | -0.054 | 0.027 | -0.009 | -0.071 | -0.014 | 0.025 | 0.057 | -0.099 | 0.05 | 0.022
NUP205 (UniProt Q92621) | -0.003 | -0.057 | -0.127 | 0.023 | -0.024 | -0.132 | -0.065 | -0.012 | 0.096 | -0.038 | 0.015 | 0.01 | 0.009 | -0.08 | -0.014 | 0.058 | -0.008 | -0.03 | -0.01 | -0.011
OSBPL3 (UniProt Q9H4L5) | -0.284 | -0.414 | 0.234 | 0.219 | 0.312 | 0.127 | 0.518 | 0.122 | 0.006 | -0.11 | -0.052 | 0.582 | 0.14 | 0.277 | – | -0.688 | – | 0.391 | – | 0.174
MRPS6 (UniProt P82932) | -0.197 | -0.058 | -0.036 | 0.011 | -0.003 | -0.023 | 0.056 | 0.092 | 0.016 | -0.126 | 0.204 | -0.019 | 0.038 | -0.275 (active) | 0.029 | 0.012 | -0.081 | 0.035 | -0.003 | -0.051
NECTIN2 isoform 2 (UniProt Q92692) | 0.188 | 0.288 | – | – | 0.062 | 0.11 | -0.039 | 0.158 | 0.077 | 0.049 | 0.106 | 0.094 | – | 0.061 | -0.016 | – | 0.093 | – | -0.368 | -0.048
MSANTD2 (UniProt Q6P1R3) | -0.248 | 0.105 | – | 0.032 | – | -0.113 | -0.32 | 0.03 | -0.067 | -0.01 | – | -0.107 | – | – | – | – | – | – | – | –
PAFAH2 (UniProt Q99487) | 0.023 | -0.074 | -0.112 | -0.196 | -0.179 | -0.093 | – | -0.133 | – | -0.067 | -0.025 | -0.089 | 0.012 | 0.153 | – | 0.043 | – | -0.037 | – | –
NME1 isoform 2 (UniProt P15531) | -0.156 | 0.049 | -0.103 | -0.024 | -0.087 | -0.01 | 0.035 | 0.069 | -0.032 | 0.041 | 0.017 | 0.007 | 0.001 | 0.022 | 0.062 | 0.021 | 0.141 | -0.009 | 0.666 (active) | -0.063
NKTR (UniProt P30414) | – | – | – | – | 0.939 (active) | – | – | – | – | – | – | – | – | – | 0.064 | 0.295 | 0.109 | -0.173 | – | –
NA (UniProt B2RBV5) | – | -0.057 | – | – | – | – | -0.16 | – | -0.09 | – | – | 0.081 | – | – | -0.043 | 0.001 | 0.028 | -0.243 | 0.061 | -0.33
OAF (UniProt Q86UD1) | – | 0.139 | – | – | 0.043 | – | – | – | – | – | – | -0.017 | – | – | -0.239 | – | 0.539 (active) | – | – | –
MOB2 isoform 3 (UniProt Q70IA6) | – | – | -0.017 | -0.073 | -0.123 | – | – | – | – | – | – | – | 0.205 | – | -0.066 | -0.184 | 0.02 | 0.025 | 0.06 | 0.051
OVCA2 (UniProt Q8WZ82) | – | – | – | – | – | – | 0.116 | – | -0.052 | – | -0.206 | – | – | -0.023 | 0.102 | 0.201 | -0.318 | -0.014 | -0.176 | -0.143
NDUFA7 (UniProt M0R0N0) | – | 0.201 | – | – | -0.195 | 0.076 | – | – | – | 0.093 | – | -0.042 | – | – | – | – | – | – | – | –
NME2P1 (UniProt O60361) | – | 0.057 | 0.004 | 0.059 | -0.145 | 0.034 | -0.814 (active) | – | 0.003 | -0.017 | -0.256 | 0.058 | -0.111 | -0.367 | -0.089 | 0.122 | 0.084 | -0.075 | -0.041 | -0.01
MXRA7 isoform 3 (UniProt P84157) | – | – | – | – | – | – | – | – | – | – | – | – | – | – | – | 0.077 | – | -0.27 | – | –
NUDT7 (UniProt P0C024) | – | 0.035 | – | -0.045 | 0.052 | – | – | – | – | – | 0.023 | -0.092 | – | – | – | – | – | – | 0.115 | 0.05
MORC2 (UniProt Q9Y6X9) | – | – | – | – | 0.124 | – | – | – | – | – | 0.195 | – | – | -0.018 | -0.012 | 0.134 | -0.013 | -0.118 | – | –
NUDT6 (UniProt P53370) | 0.063 | – | 0.165 | 0.098 | 0.014 | 0.066 | -0.38 | -0.023 | -0.024 | -0.087 | 0.017 | – | -0.173 | – | 0.012 | 0.175 | -0.084 | -0.017 | – | -0.025
NA, A0A1W2PSA9 | -0.046 | – | 0.168 | -0.17 | – | – | – | -0.107 | – | – | – | – | -0.275 | 0.049 | – | – | – | – | -0.179 | –
OSBPL2 (UniProt Q9H1P3) | – | – | -0.197 | – | – | – | – | – | – | – | – | – | 0.085 | – | -0.019 | -0.187 | -0.042 | 1.57 (active) | – | –
PACRGL (UniProt Q8N7B6) | – | -0.075 | – | – | – | – | – | – | – | – | – | 0.056 | – | – | – | – | – | – | – | –
MMADHC (UniProt Q9H3L0) | -0.044 | – | 0.031 | 0.07 | -0.011 | -0.061 | 0.139 | 0.062 | -0.031 | -0.011 | -0.031 | – | 0.102 | -0.135 | 0.006 | 0.056 | 0.013 | 0.176 | -0.114 | 0.305
